# In PubChem BioAssay:
# Unmarked numbers belong to inactive results. The rule behind the calls is not given here.
# Assay: blockers of DNA damage checkpoint Chk1 activation – imaging, HeLa, hydroxyurea, phospho-Chk1 nuclear intensity, primary screen (AID 1187); note: test concentration not given here
# Details: hydroxyurea-induced phospho-Chk1 immunofluorescence imaging, higher = more signal
row,Compound,z-score
1,CC(C)OC(=O)C=C1C[C@@H](c2ccc(C#N)cc2)O[C@@H](c2ccc(C#N)cc2)O1,0.219
2,COC(=O)C1(C)C=C2C(=C(c3ccccc3)C(=O)C2C)CN1 (centres undefined),0.84
3,C=C(COC)/C(=C/C[C@H](OC(=O)c1ccncc1)c1ccc(CO)o1)c1cc(C(=O)OC)ccc1OC,-0.437
4,CC(C)=C1C(=O)C(c2ccccc2)=C2CN3C(=O)N(CCc4ccccc4)C(=O)[C@]3(Cc3ccc(F)cc3)[C@H]21,0.314
5,O=C1NC(=O)C2C1C=CC(C(O)Cc1ccccc1)N2Nc1ccccn1 (centres undefined),-0.306
6,CC(C)(C)N1CC=CC23O[C@@H]4C=CCCOC(=O)C4[C@H]2C(=O)N(CCCCCO)[C@@H]3C1=O (some centres undefined),-1.13
7,CN(C)c1ccc(C(O)C2C=CC3C(=O)N(c4ccccc4)C(=O)C3N2Nc2ccccc2F)cc1 (centres undefined),-0.817
8,CC(C)(C)OC(=O)CC[C@]1(C(=O)NCc2ccccc2)N=C(c2ccc(OCCCO)cc2)O[C@H]1c1ccccc1,-0.062
9,COC(=O)[C@]1(CO)N=C(c2ccc(OCCCO)cc2)O[C@@H]1c1ccccc1N=[N+]=[N-],0.0674
10,COC(=O)[C@@]1(Cc2ccc(F)cc2)[C@H]2c3cc(C(=O)N(C)C)n(Cc4ccc(OC)c(OC)c4)c3C[C@H]2CN1C(=O)c1ccccc1,0.753
11,CCOc1ccc(N2C(=O)/C(=C/C=C/c3ccccc3OC)S(=O)(=O)C2c2cccc([N+](=O)[O-])c2)cc1 (centres undefined),-0.16
12,CN(C)CCCNC(=O)[C@@H]1c2ccccc2C(=O)N(Cc2cc(F)cc(C(F)(F)F)c2)[C@H]1c1ccc(CO)cc1,-0.0884
13,CC(C)(C)OC(=O)CC[C@]1(C(N)=O)COC(c2ccc(OCCCO)cc2)=N1,0.572
14,CCCCCN1CC=CC23O[C@@H]4C=CCOC(=O)[C@@H]4[C@H]2C(=O)N(C(CO)C(C)C)[C@@H]3C1=O (some centres undefined),0.0917
15,C=C(/C(=C/C[C@@H](OC(=O)c1ccncc1)c1ccc(OCCO)cc1)c1cnc2ccccc2c1)C(C)C,-0.051
16,O=C1O[C@@H](c2ccccc2)[C@@H](c2ccccc2)N2[C@@H](c3ccc(OCCO)cc3)[C@]3(C(=O)Nc4ccc(C#CCCO)cc43)[C@@H](C(=O)N3CCCCCCC3)[C@H]12,0.224
17,Cc1ccc(C2CC=C(C(=O)O)CN2S(=O)(=O)c2ccc(C)cc2)cc1 (centres undefined),-0.999
18,Cc1ccc(S[C@]2(C(=O)O)CC(=O)N(Cc3ccccc3)[C@@H]2c2ccc(CO)cc2I)cc1,-0.134
19,CCOC(=O)C[C@H]1[C@H](OC(=O)c2ccc(C(=O)c3ccccc3)cc2)[C@@H](NC(=O)c2ccc(-c3ccccc3)cc2)c2cc(OCCCO)ccc2N1C(=O)c1ccc2ccccc2n1,-0.596
20,C=CCN1C(=O)[C@]2(O[C@H](CCn3cc(CCO)nn3)[C@@H]([Si](C)(C)c3ccc(OC)cc3)[C@@H]2C)c2cc(N3CCOC3=O)ccc21,-0.5
21,CN(C)C(=O)[C@@]1(Cc2ccccc2)N=C(c2ccc(OCCCO)cc2)O[C@H]1c1ccccc1CN=[N+]=[N-],0.492
22,COc1ccc([Si](C)(C)[C@H]2[C@H](CC(=O)N3CCC[C@H]3CO)O[C@@]3(C(=O)N(Cc4cccc(N5C(=O)COc6ccccc65)c4)c4ccccc43)[C@@H]2C)cc1,0.728
23,COCCCNC(=O)[C@@]1(CCS(=O)(=O)c2ccccc2)N=C(c2ccc(OCCCO)cc2)O[C@H]1c1ccccc1,-0.2
24,COCCCNC(=O)[C@]1(Cc2ccccc2)N=C(c2ccc(OCCCO)cc2)O[C@@H]1c1ccccc1,-0.0405
25,COc1ccccc1CN1C(=O)c2ccccc2[C@@]2(Cc3ccccc3N(C(C)C)C2=O)[C@@H]1c1ccc(CO)cc1,0.36
26,CC(C)N1CC=CC23O[C@@H]4C=CCCOC(=O)C4[C@H]2C(=O)N(CCCCCCO)[C@@H]3C1=O (some centres undefined),-0.286
27,CCCNC(=O)[C@@H]1c2ccccc2C(=O)N(c2ccc(C)cn2)[C@H]1c1ccc(CO)cc1,0.52
28,CCCNC(=O)[C@@H]1c2ccccc2C(=O)N(Cc2ccccc2Cl)[C@H]1c1ccc(CO)cc1,-0.142
29,O=C1C[C@]2(c3ccc([N+](=O)[O-])cc3)C(=O)N(CCN3CCOCC3)c3cc(CO)ccc3[C@H]2N1CC12CC3CC(CC(C3)C1)C2,0.394
